We go through 13 compounds from PubChem BioAssay (NCI).

About 83,000 compounds went through this panel and 20% of them were active in at least one assay; those are over-represented in the sample as a whole.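 The test compound was applied at a single concentration to cells in 96-well plates for 48 hours, and percent growth was recorded.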 Unmarked numbers belong to inactive results. Calls of active or inactive are those of the source. How the source made its calls: active means growth percent below 10; inactive means the rest.

This experiment concerns SN12C renal. The experiment in a line: NCI-60 one-dose screen, 48 h (100 = growth as untreated, 0 = no growth, -100 = all killed). The conditions noted are these: 10 µM unless noted.
Turning to `NNc1nnc2nc(Nc3ccccc3)nc(Nc3ccc(S(N)(=O)=O)cc3)n12`, the growth is 98.8%.

For the compound `Brc1ccc2[nH]cc(-c3nn4cc(-c5nccs5)nc4s3)c2c1`, the growth was 71.1%. Under `Nn1c(=O)n(-c2cccc(C(F)(F)F)c2)c(=O)c2cc(-c3ccc(F)cc3F)ccc21` stands 1.86% (active). As to `CN(C)CCNc1ccc2ncc(C#Cc3cncc(C(=O)Nc4ccc(CN5CCN(C)CC5)c(C(F)(F)F)c4)c3)n2n1`, the growth is -9.94% (active). With `O=S(=O)(Oc1ccc(-c2cn3ccoc3n2)cc1)C1CCCCC1`, the growth is 103%. With `O=C(N/N=C\c1ccc([N+](=O)[O-])cc1)c1ccc2nc(-c3ccc(Br)cc3)[nH]c2c1`, the growth is 16.9%. In the case of `Cc1ccsc1[C@H]1c2[nH]c3ccccc3c2C[C@H]2C(=O)N(CCCCCCC(=O)NO)CC(=O)N12`, the growth is 86.5%. The figure for `Cc1ccc(N2CCN(C3=C(Cl)C(=O)c4ncccc4C3=O)CC2)cc1` is 27.8%; for `N#Cc1cccc(-c2cc(-c3ccc4c(c3)OCCO4)[nH]n2)c1` it is 49.2%; for `COc1cc2cc(Oc3ccc(NC(=O)c4cc(C(F)(F)F)cc(C(F)(F)F)c4)cc3)c(C)nc2cc1OCCN1CCOCC1` it is 83%. The figure for `N#C/C(=N\Nc1ccc(F)cc1)C(=O)Nc1cc(-c2ccccc2)nn1-c1ccccc1` is 1.17% (active); for `CN(C)CCCOc1ccc(C(=C(c2ccccc2)C2CCCC2)c2ccc(OCCCN(C)C)cc2)cc1` it is -82.2% (active).

Regarding `NC(=O)c1ncn2c(=O)n(CCF)nnc12`, the growth was 85.5%.
